Measured values reported in PubChem BioAssay (EPA / NIEHS).
The source made the active and inactive calls. The calls were made as follows: active = hit-call score of the fitted dose curve at least 0.9, where 1 is the maximum; inactive = score below 0.9.

Read-out: Apoptosis regulator Bcl-2 (Homo sapiens) (UniProt P10415)
Assay: LTEA_HepaRG_BCL2: Life Technologies and Expression Analysis (LTEA) Assay for Bcl-2 gene using HepaRG (AID 2283475);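 also: BCL2 transcript by TaqMan qRT-PCR normalised to ACTB GAPDH and POLR2A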
Settings: mRNA level, 48 h; actives raise or lower the signal
Method: LTEA_HepaRG is a cell based, multiplexed-readout assay that uses HepaRG, a human liver cell line, with measurements taken at 48 hours after chemical dosing on a 96-well plate.LTEA_HepaRG_BCL2 is one of 102 assay component(s) measured in the LTEA HepaRG cell culture assay. It is a marker of Cell proliferation, survival, death.Data from the assay component LTEA_HepaRG_BCL2 was analyzed into 1 endpoint. This assay endpoint, LTEA_HepaRG_BCL2, was analyzed with bidirectional fitting relative to DMSO as the negative control and baseline of activity. Using a type of inducible reporter, measures of mRNA induction for gain or loss-of-signal activity can be used to understand regulation of transcription factor activity. To generalize the intended target to other relatable targets, this assay endpoint is annotated to the cell cycle intended target family, where the subfamily is Cell proliferation, survival, death.
A total of 1060 chemcials from the ToxCast library were tested in eight-point concentration-response experiments. Cell culture and cytotoxicity assays were conducted at Thermo Fisher Scientific's Custom Services facility (Madison, WI). A single lot of human HepaRG cells (Thermo Fisher Scientific, Frederick, MD) was used for the cell culture experiments. 96-well format collagen type I coated plates of human HepaRG cells were prepared using established methods. Briefly, cryopreserved HepaRG cells were thawed, plated at a density of approximately 100,000 cells/well in HepaRG Thaw, Plate, and General Purpose media (HPRG770, Thermo Fisher Scientific), and incubated for 48 hours. 0.5% DMSO was selected as vehicle control to balance the requisite need of DMSO in HepaRG cultures to maintain differentiation (for example, baseline metabolism, proportions of hepatocytes vs. cholangiocytes), while enabling further hepatic receptor pathway activation (for example, PXR and CAR) in response to chemical exposure. 48 hours after plating, the culture medium was replaced with HepaRG Serum-Free Incudtion Media. Cells were exposed to each test chemical in duplicate and maintained in CO2 incubators for another 48 hours. Chemical plates were thawed to room temperature and 200x concentrations of treatment groups were prepared. 8-point conentration-reponse curves were made with the highest exposure at 100 uM, followed by half-log dilutions, all in 0.5% DMSO. Each test plate contained variouse controls, induction positive controls (1mM phenobarbital), cytotoxicity positive controls ([…] aflatoxin B1), vehicle controls (0.5% DMSO), and total lysis controls (0.5% DMSO). Cell morphology images were taken using an Essen IncuCyte FLR automated microscope, with six 96-well plates imaged in about 24 minutes. Images were captured and exported and JPEG files. Spent culture media was transfered to black-well plates for the LDH assay, and remaining media was sorted at -80 C for later use. Cells were treated with RLT buffer and frozen until shipped for gene expression analysis. Total RNA was isolated from the cell suspension in 75 uL of Buffer RLT (Qiagen, Germantown, MD 20874) by Quintiles/Expression Analysis (Durham, NC) using a custom isolation procedure. Total RNA from each plate well was transferred to a preamplification plate. Fluidigm's 96.96 Dynamic ArrayTM (Fluidigm, Amsterdam, the Netherlands) technology was used for gene expression analyses by quantitative reverse transcription polymerase chain reaction (qRT-PCR, performed by Quintiles/Expression Analysis, Durham, NC)89. Standard TaqManTM Assays (Applied Biosystems/ThermoFisher Scientific, Foster City, CA) were used to assess the expression of 93 genes selected based on their selectivity and sensitivity to important hepatic receptors known to be modulated by environmental chemicals; importance in human hepatocyte functionality; and hepatotoxicity. […]

Apoptosis regulator Bcl-2 (Homo sapiens), sequence (P10415 whole entry, looked up): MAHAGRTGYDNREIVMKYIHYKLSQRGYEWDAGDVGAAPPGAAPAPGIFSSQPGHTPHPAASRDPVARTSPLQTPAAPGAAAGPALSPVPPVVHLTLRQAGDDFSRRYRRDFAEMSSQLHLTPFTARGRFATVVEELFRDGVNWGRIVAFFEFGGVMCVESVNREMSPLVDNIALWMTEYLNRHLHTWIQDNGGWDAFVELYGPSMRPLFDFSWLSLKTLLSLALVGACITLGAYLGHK

SMILES | outcome
CC(C)O.CC(C)O.OCCN(CCO)CCO.OCCN(CCO)CCO.[Ti] | inactive
OCCN(CCO)CCO | inactive
CCCCCCCCCCCCc1cccc(S(=O)(=O)O)c1 | inactive
O=C(O)C1(c2ccc3c(c2)OC[C@H](Cc2ccc(-c4ccccc4)cc2)[C@H]3O)CCCC1 | inactive
Oc1c(Cl)cc(Cl)cc1Cl | inactive
COc1ccccc1N | inactive
Clc1cccc(Cl)c1 | inactive
CN(C)C(=S)S | inactive
Cc1cc(C)cc(C)c1 | inactive
CC(C)(C)c1ccccc1O | inactive
Clc1cccc(Cl)c1Cl | inactive
O=C(N[C@H]1CN2CCC1CC2)c1ccc2c(c1)OCCO2 | inactive
Oc1cc(Cl)c(Cl)cc1Cl | inactive
N#Cc1cccnc1 | inactive
